For nine molecules, outcome and AC50 results are on record in PubChem BioAssay (EPA / NIEHS).

Experiment [1] can be described thus: BSK_4H_Eotaxin3: BioMAP Diversity Plus: 4H Assay for Eotaxin 3 Biomarker Activity (AID 2283000).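 For outcome: CCL26 protein level quantified by ELISA in parallel with SRB cytotoxicity check.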 The note with it: primary human endothelial cells (HUVEC); actives raise or lower the signal. In short, it runs like this: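 HUVEC, 24 h post-dose, ELISA for Eotaxin-3/CCL26. Gain or loss of signal fitted bidirectionally vs DMSO baseline.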
The target in experiment [2] is human Retinoic Acid Receptor beta (RARb), RARB (gene 5915) (UniProt P10826). Briefly: ATG_RARb_TRANS: Attagene TRANS-FACTORIAL HepG2 Assay for human Retinoic Acid Receptor beta (AID 2283004; active = hit-call score of the fitted dose curve at least 0.9, where 1 is the maximum). In short, it runs like this: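 HepG2 cells transiently transfected with multiplexed GAL4-UAS reporter units expressing chimeric NR–Gal4 fusions; 24 h compound exposure. Reporter mRNA quantified by RT-PCR, 6-FAM labelling, HpaI digestion and capillary electrophoresis; gain-of-signal fitted against DMSO baseline.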
human Retinoic Acid Receptor beta (RARb), RARB (gene 5915), sequence (P10826 whole entry, looked up, the tested form may be a part): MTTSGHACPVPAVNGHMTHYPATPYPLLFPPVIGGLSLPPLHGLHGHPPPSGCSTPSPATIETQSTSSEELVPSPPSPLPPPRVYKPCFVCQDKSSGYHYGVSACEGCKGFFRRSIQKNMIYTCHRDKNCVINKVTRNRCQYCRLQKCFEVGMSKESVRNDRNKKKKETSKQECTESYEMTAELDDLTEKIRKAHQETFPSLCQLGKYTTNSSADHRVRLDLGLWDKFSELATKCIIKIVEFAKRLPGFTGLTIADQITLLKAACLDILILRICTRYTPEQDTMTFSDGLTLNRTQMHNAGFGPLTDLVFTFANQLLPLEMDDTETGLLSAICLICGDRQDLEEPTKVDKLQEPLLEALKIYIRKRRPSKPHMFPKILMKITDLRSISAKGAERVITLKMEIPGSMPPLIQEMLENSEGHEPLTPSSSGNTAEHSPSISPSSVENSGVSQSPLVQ

Experiment [3] has as its target Retinoic acid receptor alpha (Homo sapiens) (UniProt P10276). Briefly: ATG_RARa_TRANS: Attagene TRANS-FACTORIAL HepG2 Assay for human Retinoic Acid Receptor alpha (RARa) (AID 2283005; active = hit-call score of the fitted dose curve at least 0.9, where 1 is the maximum;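 for AC50: potency for increased reporter signal meaning RARa activation over DMSO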). In short, it runs like this: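 HepG2 cells transiently transfected with multiple reporter units expressing chimeric RARα-GAL4 fusion, with GAL4-UAS-driven reporters. After 24 h compound exposure, reporter mRNA induction quantified by RT-PCR and capillary electrophoresis with fluorescent labeling; gain-of-signal fitted relative to DMSO control.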

Experiment [4] can be described thus: BSK_3C_Proliferation: Cell Proliferation Assessment in the BioMAP Diversity Plus: 3C Assay (AID 2283006).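 For AC50: potency may reflect either rise or fall in cell number versus DMSO.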 Particulars: primary human endothelial cells (HUVEC). Put shortly:
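Read-out is total protein by SRB absorbance at 560 nm, taken as a proxy for relative cell number. Primary human umbilical vein endothelium cultured below confluence was dosed for 48 h, TCA-fixed and SRB-stained; curves were fitted bidirectionally versus DMSO.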

For experiment [5], the target named is Peroxisome proliferator-activated receptor gamma (Homo sapiens) (UniProt P37231). Briefly: ATG_PPARg_TRANS: Attagene TRANS-FACTORIAL HepG2 Assay for human Peroxisome Proliferator-activated Receptor-gamma (PPARg) (AID 2283007; active = hit-call score of the fitted dose curve at least 0.9, where 1 is the maximum). In short, it runs like this: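 Read-out: reporter mRNA induction, detected by fluorescence after RT-PCR and capillary electrophoresis. Transiently transfected human HepG2 liver cells carrying a chimeric NR-Gal4 construct were dosed for 24 h; activity was fitted upward relative to DMSO.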
Peroxisome proliferator-activated receptor gamma (Homo sapiens), sequence (P37231 whole entry, looked up, the tested form may be a part): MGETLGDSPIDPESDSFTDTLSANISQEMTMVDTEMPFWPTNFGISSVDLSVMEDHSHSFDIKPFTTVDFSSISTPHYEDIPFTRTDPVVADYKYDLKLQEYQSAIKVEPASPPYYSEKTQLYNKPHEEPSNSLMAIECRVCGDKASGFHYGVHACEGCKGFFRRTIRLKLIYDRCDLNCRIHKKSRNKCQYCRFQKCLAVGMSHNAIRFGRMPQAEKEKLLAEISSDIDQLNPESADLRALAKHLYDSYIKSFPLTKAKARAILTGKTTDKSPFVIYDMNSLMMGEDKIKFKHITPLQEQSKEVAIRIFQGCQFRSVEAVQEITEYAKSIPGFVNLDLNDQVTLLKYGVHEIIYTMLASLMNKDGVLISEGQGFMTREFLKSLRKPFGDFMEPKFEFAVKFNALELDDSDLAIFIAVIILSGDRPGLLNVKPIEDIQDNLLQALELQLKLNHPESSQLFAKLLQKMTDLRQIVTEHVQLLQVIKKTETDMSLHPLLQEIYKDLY

Experiment [6] concerns the target Nuclear receptor subfamily 1 group I member 2 (Homo sapiens) (UniProt O75469). As to the kind of experiment: ATG_PXR_TRANS: Attagene TRANS-FACTORIAL HepG2 Assay for human Pregnane X Receptor (PXR) (AID 2283008; active = hit-call score of the fitted dose curve at least 0.9, where 1 is the maximum). In short, it runs like this:
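Fluorescence intensity of FAM-labelled, HpaI-digested reporter amplicons, separated by capillary electrophoresis, quantifies induction. HepG2 cells with PXR-Gal4 trans-reporter system were exposed 24 h; DMSO defines baseline.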

The target of experiment [7] is human Retinoic Acid Receptor gamma (RARg), RARG (gene 5916) (UniProt P13631). As to the kind of experiment: ATG_RARg_TRANS: Attagene TRANS-FACTORIAL HepG2 Assay for human Retinoic Acid Receptor gamma (RARg) (AID 2283009; active = hit-call score of the fitted dose curve at least 0.9, where 1 is the maximum). Put shortly: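 Transient transfection of HepG2 with multi-reporter constructs, then 24 h chemical treatment. Total RNA isolated, reverse-transcribed, PCR-amplified, fluorescently labelled and resolved by capillary electrophoresis; activity scored as mRNA induction versus DMSO.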
human Retinoic Acid Receptor gamma (RARg), RARG (gene 5916), sequence (P13631 whole entry, looked up): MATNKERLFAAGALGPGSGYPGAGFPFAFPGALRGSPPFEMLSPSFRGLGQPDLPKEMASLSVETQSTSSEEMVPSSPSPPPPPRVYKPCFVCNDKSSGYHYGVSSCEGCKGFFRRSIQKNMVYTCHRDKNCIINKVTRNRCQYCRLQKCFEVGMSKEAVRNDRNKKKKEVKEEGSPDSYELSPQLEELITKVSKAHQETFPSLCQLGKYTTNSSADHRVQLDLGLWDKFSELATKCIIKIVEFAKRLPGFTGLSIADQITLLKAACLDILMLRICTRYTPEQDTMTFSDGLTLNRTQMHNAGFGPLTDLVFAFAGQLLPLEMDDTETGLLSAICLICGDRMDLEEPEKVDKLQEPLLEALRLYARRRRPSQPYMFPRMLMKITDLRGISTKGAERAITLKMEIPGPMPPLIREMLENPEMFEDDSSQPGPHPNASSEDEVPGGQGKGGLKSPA

Experiment [8] has as its target human RAR-related Orphan Receptor beta (RORb), RORB (gene 6096) (UniProt Q92753). Briefly: ATG_RORb_TRANS: Attagene TRANS-FACTORIAL HepG2 Assay for human RAR-related Orphan Receptor beta (RORb) (AID 2283010; active = hit-call score of the fitted dose curve at least 0.9, where 1 is the maximum). Put shortly:
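Readout is reporter-gene mRNA induction, detected as fluorescence after RT-PCR and capillary electrophoresis, fitted for gain of signal against DMSO controls. Transiently transfected HepG2 liver cells carrying GAL4-UAS reporter constructs were treated for 24 hours.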

Experiment [9] concerns the target Retinoic acid receptor RXR-alpha (Homo sapiens) (UniProt P19793). As to the kind of experiment: ATG_RXRa_TRANS: Attagene TRANS-FACTORIAL HepG2 Assay for human Retinoid X Receptor alpha (RXRa) (AID 2283012; active = hit-call score of the fitted dose curve at least 0.9, where 1 is the maximum). Put shortly: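 Transient transfection of human HepG2 with multiple GAL4-UAS reporter constructs; 24 h compound exposure; total RNA isolated, reverse-transcribed, PCR-amplified, 6-FAM labelled, HpaI-cut, resolved by capillary electrophoresis. Positive-direction fit versus DMSO.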

The target of experiment [10] is human Retinoid X Receptor beta (RXRb), RXRB (gene 6257) (UniProt P28702). As to the kind of experiment: ATG_RXRb_TRANS: Attagene TRANS-FACTORIAL HepG2 Assay for human Retinoid X Receptor beta (RXRb) (AID 2283013; active = hit-call score of the fitted dose curve at least 0.9, where 1 is the maximum). In short, it runs like this: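 Transfect HepG2 with GAL4-UAS multi-reporter constructs (chimeric NR-Gal4, TRANS format); dose compound 24 h; isolate RNA, RT-PCR, FAM primer extension, HpaI digest; quantify by capillary electrophoresis; positive direction vs DMSO.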
human Retinoid X Receptor beta (RXRb), RXRB (gene 6257), sequence (P28702 whole entry, looked up, the tested form may be a part): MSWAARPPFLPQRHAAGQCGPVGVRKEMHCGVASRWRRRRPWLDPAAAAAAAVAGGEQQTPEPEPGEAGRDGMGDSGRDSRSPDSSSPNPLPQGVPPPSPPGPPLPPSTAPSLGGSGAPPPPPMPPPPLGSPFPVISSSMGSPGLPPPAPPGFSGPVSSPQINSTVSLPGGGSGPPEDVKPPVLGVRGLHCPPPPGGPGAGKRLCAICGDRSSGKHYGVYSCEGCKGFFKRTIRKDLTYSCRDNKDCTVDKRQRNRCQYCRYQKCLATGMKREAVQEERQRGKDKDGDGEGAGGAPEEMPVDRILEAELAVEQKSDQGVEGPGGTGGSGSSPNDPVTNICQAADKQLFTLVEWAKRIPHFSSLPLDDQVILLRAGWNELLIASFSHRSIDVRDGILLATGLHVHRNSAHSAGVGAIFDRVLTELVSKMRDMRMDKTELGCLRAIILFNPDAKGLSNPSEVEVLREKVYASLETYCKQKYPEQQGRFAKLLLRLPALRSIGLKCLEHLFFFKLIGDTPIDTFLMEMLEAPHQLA

Read-out in experiment [11]: E-selectin (Homo sapiens) (UniProt P16581)
As to the kind of experiment: BSK_3C_Eselectin: BioMAP Diversity Plus: 3C Assay for Eselectin Biomarker Activity (AID 2283015).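 For outcome: cell surface E-selectin protein quantified by ELISA 24 h after dosing.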 The note with it: primary human endothelial cells (HUVEC); actives raise or lower the signal. In short, it runs like this:
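Primary human umbilical vein endothelial cells (3C system) were dosed with chemical and cell-surface E-selectin measured by ELISA 24 h later. Bidirectional curve fitting used DMSO as negative control and baseline.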

Read-out in experiment [12]: Interleukin-1 alpha (IL1a), IL1A (gene 3552)
Briefly: BSK_BE3C_IL1a: BioMAP Diversity Plus: BE3C Assay for Interleukin-1 alpha (IL1a) Biomarker Activity (AID 2283016). Particulars: primary human bronchial epithelial cells; actives raise or lower the signal. In short, it runs like this: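 BE3C primary human bronchial epithelium; cpd 24 h; IL-1a by ELISA; bidirectional fit vs DMSO; parallel SRB (0.1% SRB, 10% TCA fix, 560 nm) for cytotoxicity.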

Read-out in experiment [13]: Monocyte Chemoattractant Protein-1 (MCP1), CCL2 (gene 6347)
As to the kind of experiment: BSK_3C_MCP1: BioMAP Diversity Plus: 3C Assay for Monocyte Chemoattractant Protein-1 (MCP1) Biomarker Activity (AID 2283017). The note with it: primary human endothelial cells (HUVEC); actives raise or lower the signal. In short, it runs like this: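 Primary human umbilical vein endothelial cells (3C system) were exposed to test chemical for 24 h, after which MCP-1 was quantified by ELISA. Activity was fitted bidirectionally against DMSO as negative control and baseline.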

Read-out in experiment [14]: Monocyte Chemoattractant Protein-1 (MCP1), CCL2 (gene 6347)
Briefly: BSK_4H_MCP1: BioMAP Diversity Plus: 4H Assay for Monocyte Chemoattractant Protein-1 (MCP1) Biomarker Activity (AID 2283018). The note with it: primary human endothelial cells (HUVEC); actives raise or lower the signal. Put shortly: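 ELISA read-out of MCP-1 from human vascular endothelial primary cells taken at 24 hours after compound exposure. Activity was fitted in both directions relative to DMSO, which served as negative control.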

Read-out in experiment [15]: Human Leukocyte Antigen - DR isotype (HLADR), HLA-DRA (gene 3122)
Briefly: BSK_3C_HLADR: BioMAP Diversity Plus: 3C Assay for Human Leukocyte Antigen - DR isotype (HLADR) Biomarker Activity (AID 2283019). The note with it: primary human endothelial cells (HUVEC); actives raise or lower the signal. Put shortly: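 Primary human umbilical vein endothelial cells (3C system) were dosed with compound and cell-surface HLA-DR was quantified by ELISA at 24 h. Activity was fitted bidirectionally against DMSO as negative control and baseline.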

Read-out in experiment [16]: Interleukin-8 (IL8), CXCL8 (gene 3576)
Briefly: BSK_3C_IL8: BioMAP Diversity Plus: 3C Assay for Interleukin-8 (IL8) Biomarker Activity (AID 2283020). The note with it: primary human endothelial cells (HUVEC); actives raise or lower the signal. In short, it runs like this: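 ELISA read-out of IL-8 from human umbilical vein endothelium, measured 24 h after chemical dosing. Activity is expressed relative to DMSO negative control, with both increases and decreases fitted.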

Read-out in experiment [17]: Intercellular Adhesion Molecule 1 (ICAM1), ICAM1 (gene 3383)
Briefly: BSK_3C_ICAM1: BioMAP Diversity Plus: 3C Assay for Intercellular Adhesion Molecule 1 (ICAM1) Biomarker Activity (AID 2283003). Particulars: primary human endothelial cells (HUVEC); actives raise or lower the signal. In short, it runs like this: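 ICAM-1 levels measured by ELISA after HUVEC cultures in the 3C system had been dosed for 24 h. Gain or loss of signal relative to DMSO was fitted in both directions.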

The target of experiment [18] is human RAR-related Orphan Receptor gamma (RORg), RORC (gene 6097) (UniProt P51449). As to the kind of experiment: ATG_RORg_TRANS: Attagene TRANS-FACTORIAL HepG2 Assay for human RAR-related Orphan Receptor gamma (RORg) (AID 2283011; active = hit-call score of the fitted dose curve at least 0.9, where 1 is the maximum). In short, it runs like this:
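Readout: reporter transcript induction (RT-PCR, fluorescent primer extension, capillary electrophoresis) after 24 h compound exposure of transiently transfected HepG2 cells carrying a RORg-Gal4 chimera and GAL4-UAS reporters; DMSO served as baseline, with increasing signal fitted.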

The target of experiment [19] is human Peroxisome Proliferator-activated Receptor alpha (PPARa), PPARA (gene 5465) (UniProt Q07869). Briefly: ATG_PPARa_TRANS: Attagene TRANS-FACTORIAL HepG2 Assay for human Peroxisome Proliferator-activated Receptor alpha (PPARa) (AID 2283001; active = hit-call score of the fitted dose curve at least 0.9, where 1 is the maximum). In short, it runs like this: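 Gain-of-signal endpoint: reporter mRNA induction relative to DMSO, detected by fluorescent RT-PCR and capillary electrophoresis. HepG2 cells transiently carried GAL4-UAS-driven reporter units plus NR-Gal4 fusion; exposure lasted 24 h.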

Records with an inconclusive call do not appear. Calls of active or inactive are those of the source. Rule for the calls, unless noted: active = hit-call score of the fitted dose curve at least 0.9, where 1 is the maximum; inactive = score below 0.9.

Nuclear receptor subfamily 1 group I member 2 (Homo sapiens), sequence (O75469 whole entry, looked up, the tested form may be a part): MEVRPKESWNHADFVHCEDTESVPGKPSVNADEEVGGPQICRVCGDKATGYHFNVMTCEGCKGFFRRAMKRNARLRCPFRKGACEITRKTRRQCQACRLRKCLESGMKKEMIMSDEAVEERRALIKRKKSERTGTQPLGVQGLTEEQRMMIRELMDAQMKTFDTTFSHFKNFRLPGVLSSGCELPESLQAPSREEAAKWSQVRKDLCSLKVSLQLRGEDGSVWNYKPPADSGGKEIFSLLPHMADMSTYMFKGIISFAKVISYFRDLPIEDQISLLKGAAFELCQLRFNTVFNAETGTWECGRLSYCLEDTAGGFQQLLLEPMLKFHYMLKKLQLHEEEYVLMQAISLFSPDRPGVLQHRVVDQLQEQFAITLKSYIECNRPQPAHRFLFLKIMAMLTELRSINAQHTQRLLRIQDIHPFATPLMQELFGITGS
Retinoic acid receptor alpha (Homo sapiens), sequence (P10276 whole entry, looked up, the tested form may be a part): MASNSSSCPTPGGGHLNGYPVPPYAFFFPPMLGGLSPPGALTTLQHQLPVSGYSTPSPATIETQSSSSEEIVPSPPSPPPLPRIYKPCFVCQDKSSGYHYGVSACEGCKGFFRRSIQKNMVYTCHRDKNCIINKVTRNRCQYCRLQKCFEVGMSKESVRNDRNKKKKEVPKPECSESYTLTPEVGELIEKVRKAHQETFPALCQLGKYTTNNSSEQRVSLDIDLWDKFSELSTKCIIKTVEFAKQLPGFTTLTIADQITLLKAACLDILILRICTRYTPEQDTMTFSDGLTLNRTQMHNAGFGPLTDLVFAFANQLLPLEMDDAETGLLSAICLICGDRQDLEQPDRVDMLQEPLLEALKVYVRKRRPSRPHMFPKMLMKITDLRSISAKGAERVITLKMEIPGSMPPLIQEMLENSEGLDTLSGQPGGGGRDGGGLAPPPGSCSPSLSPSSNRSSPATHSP
E-selectin (Homo sapiens), sequence (P16581 whole entry, looked up): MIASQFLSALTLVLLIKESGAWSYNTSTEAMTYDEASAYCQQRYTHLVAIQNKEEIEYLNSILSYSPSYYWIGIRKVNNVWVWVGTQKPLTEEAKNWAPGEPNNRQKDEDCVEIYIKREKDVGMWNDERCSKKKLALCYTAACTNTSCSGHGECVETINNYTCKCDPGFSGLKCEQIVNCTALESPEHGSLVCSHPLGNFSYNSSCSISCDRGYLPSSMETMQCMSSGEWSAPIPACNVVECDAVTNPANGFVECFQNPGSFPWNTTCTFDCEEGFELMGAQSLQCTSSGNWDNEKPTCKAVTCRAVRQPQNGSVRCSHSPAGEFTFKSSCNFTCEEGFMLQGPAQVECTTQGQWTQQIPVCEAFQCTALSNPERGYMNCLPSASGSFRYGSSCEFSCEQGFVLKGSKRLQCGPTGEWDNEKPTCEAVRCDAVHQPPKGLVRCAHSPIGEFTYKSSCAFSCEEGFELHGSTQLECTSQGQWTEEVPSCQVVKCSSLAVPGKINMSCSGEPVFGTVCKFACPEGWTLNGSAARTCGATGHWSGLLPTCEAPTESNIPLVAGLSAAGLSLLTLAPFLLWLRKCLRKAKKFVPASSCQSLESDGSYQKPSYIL
human RAR-related Orphan Receptor beta (RORb), RORB (gene 6096), sequence (Q92753 whole entry, looked up, the tested form may be a part): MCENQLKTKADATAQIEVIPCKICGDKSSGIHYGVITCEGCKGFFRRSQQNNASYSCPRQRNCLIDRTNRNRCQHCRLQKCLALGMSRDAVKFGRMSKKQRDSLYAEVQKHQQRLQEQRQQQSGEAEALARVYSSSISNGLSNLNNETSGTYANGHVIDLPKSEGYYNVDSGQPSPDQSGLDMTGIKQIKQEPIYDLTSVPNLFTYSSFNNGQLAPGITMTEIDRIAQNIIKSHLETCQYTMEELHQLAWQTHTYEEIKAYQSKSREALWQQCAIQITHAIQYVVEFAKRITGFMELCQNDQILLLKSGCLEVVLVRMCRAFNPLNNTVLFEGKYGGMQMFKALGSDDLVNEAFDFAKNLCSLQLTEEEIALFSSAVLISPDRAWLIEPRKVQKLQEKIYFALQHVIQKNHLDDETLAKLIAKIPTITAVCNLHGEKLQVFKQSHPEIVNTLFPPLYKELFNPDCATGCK
Retinoic acid receptor RXR-alpha (Homo sapiens), sequence (P19793 whole entry, looked up, the tested form may be a part): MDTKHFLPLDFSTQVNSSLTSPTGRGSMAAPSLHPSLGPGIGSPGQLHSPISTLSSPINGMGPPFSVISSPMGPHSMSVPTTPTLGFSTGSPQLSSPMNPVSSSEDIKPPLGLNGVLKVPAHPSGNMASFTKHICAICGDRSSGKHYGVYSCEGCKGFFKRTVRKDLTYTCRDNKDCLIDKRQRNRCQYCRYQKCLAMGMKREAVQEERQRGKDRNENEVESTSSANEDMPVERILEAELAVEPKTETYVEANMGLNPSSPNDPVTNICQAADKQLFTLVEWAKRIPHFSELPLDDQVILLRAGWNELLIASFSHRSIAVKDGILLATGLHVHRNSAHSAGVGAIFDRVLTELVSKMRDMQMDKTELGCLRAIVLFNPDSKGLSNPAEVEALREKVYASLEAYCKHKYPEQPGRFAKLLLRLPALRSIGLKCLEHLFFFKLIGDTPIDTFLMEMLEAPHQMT
human RAR-related Orphan Receptor gamma (RORg), RORC (gene 6097), sequence (P51449 whole entry, looked up, the tested form may be a part): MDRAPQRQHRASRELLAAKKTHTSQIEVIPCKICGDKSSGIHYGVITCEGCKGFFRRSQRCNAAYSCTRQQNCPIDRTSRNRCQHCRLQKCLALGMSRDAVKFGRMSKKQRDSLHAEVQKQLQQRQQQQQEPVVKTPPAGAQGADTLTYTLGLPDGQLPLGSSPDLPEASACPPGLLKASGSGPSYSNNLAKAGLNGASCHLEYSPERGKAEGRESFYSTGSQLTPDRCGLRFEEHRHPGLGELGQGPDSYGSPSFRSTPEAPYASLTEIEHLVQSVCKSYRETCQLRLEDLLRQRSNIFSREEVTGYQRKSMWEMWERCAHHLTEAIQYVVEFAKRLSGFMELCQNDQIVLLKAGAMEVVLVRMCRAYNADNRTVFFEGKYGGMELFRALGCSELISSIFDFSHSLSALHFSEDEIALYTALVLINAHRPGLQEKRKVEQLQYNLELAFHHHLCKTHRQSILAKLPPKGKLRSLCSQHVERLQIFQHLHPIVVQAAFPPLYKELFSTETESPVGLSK

`Nc1c(Cl)c(F)nc(OCC(=O)O)c1Cl`: the result in [1], in [2], in experiment [3], in experiment [4], in [5] and in experiment [6] was inactive. The call in experiment [7], in experiment [8], in experiment [9], in experiment [10], in experiment [11] and in [12] was inactive. Moreover, the result in [13], in [14], in experiment [15] and in experiment [16] was inactive.

On to `Cc1c(COC(=O)[C@@H]2[C@H](/C=C(\Cl)C(F)(F)F)C2(C)C)cccc1-c1ccccc1`, for which the result in experiment [1], in experiment [17], in experiment [2], in experiment [3], in [5] and in experiment [6] was inactive. For the same molecule, the outcome in experiment [7], in [8], in experiment [18], in experiment [9], in experiment [10] and in experiment [11] was inactive. Also, the result in experiment [13], in [14] and in experiment [16] was inactive. Further, the half-maximal activity concentration (AC50) in experiment [15] is 5.44 µM (active).

Regarding `CC(C)Nc1nc(Cl)nc(NC(C)C)n1`, the outcome in experiment [1], in [17], in experiment [6], in [9], in [10] and in [11] was inactive. The result in experiment [13], in experiment [14], in experiment [15] and in experiment [16] was inactive.

On to `CCNP(=S)(OC)O/C(C)=C/C(=O)OC(C)C` (stereo not drawn), for which the result in experiment [1], in [17], in experiment [2], in experiment [6], in experiment [7] and in experiment [18] was inactive. The molecule was called inactive in [10], in experiment [11], in [12], in experiment [13], in [14] and in [15]. Besides, the result in experiment [16] was inactive. The AC50 in experiment [3] is 22.1 µM (active); in experiment [5] it was 29.6 µM (active).

In the case of `O=C(Nc1ccccc1-c1ccc(Cl)cc1)c1cccnc1Cl`, the result in experiment [1], in [6], in experiment [8], in experiment [18], in experiment [9] and in experiment [10] was inactive. The result in experiment [11], in experiment [13], in experiment [14], in experiment [15] and in [16] was inactive. Further, the half-maximal activity concentration (AC50) in experiment [5] is 10.9 µM (active).

Regarding `CC(C)C1(C)N=C(c2ncccc2C(=O)O)NC1=O` (stereo not drawn), the result in experiment [1], in [19], in experiment [4], in experiment [5], in [8] and in experiment [18] was inactive. Also, the outcome in experiment [9], in experiment [11], in experiment [13], in [14], in [15] and in experiment [16] was inactive.

As to `CCCCC(O)(Cn1cncn1)c1ccc(Cl)cc1Cl` (stereo not drawn), the outcome in experiment [1], in [6], in experiment [18], in experiment [9], in experiment [11] and in experiment [12] was inactive. The result in experiment [13], in experiment [14] and in [16] was inactive. Besides, in [15], the AC50 is 20 µM (active).

In the case of `OC(c1ccc(Cl)cc1)(c1ccc(Cl)cc1)C(Cl)(Cl)Cl`, the half-maximal activity concentration (AC50) in experiment [1] was 29.8 µM (active); in experiment [11], 13.8 µM (active); in experiment [12] it was 15.1 µM (active); in experiment [13] it was 29.3 µM (active); in experiment [14], 13.8 µM (active); in experiment [15] it was 12 µM (active). The half-maximal activity concentration (AC50) in [16] is 15.3 µM (active). Also, the result in experiment [3], in [6], in [9] and in experiment [10] was inactive.

Take `C=C(C)CN(CC)c1c([N+](=O)[O-])cc(C(F)(F)F)cc1[N+](=O)[O-]`: the outcome in experiment [1], in [17], in experiment [2], in experiment [7], in experiment [18] and in experiment [9] was inactive. Also, the call in [10], in experiment [11], in experiment [12], in experiment [13], in experiment [14] and in experiment [15] was inactive. In addition, the outcome in experiment [16] was inactive. In addition, the AC50 is 30.2 µM (active) in experiment [3], 33.4 µM (active) in [4] and 13.6 µM (active) in experiment [6].

Broadly, the AC50 is the concentration at which the activity in the assay is half-maximal.
